# Source: PubChem BioAssay
# In the library only some 6.9% were active in any assay of this set; here they are far more common.
# Giardia killer = kills Giardia lamblia | 340,000 compounds, 0.15% hits | activity change, % at 7.66 µM, hits read low | Giardia lamblia trophozoite viability; in the data active = activity change below about -80%; inconclusive = between about -30% and that limit;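 also: parasites exposed to compound for two days anaerobically before the ATP read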
#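 Killing of trophozoites was scored by loss of ATP luminescence after a 48 hrs anaerobic exposure to compounds at 37 deg C, using 100 cells per well.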
# IL-1B inflam inh = blocks inflammasome-driven IL-1 beta release | THP-1 LPS/ATP IL-1B secretion, AlphaLISA, 16 h; active compounds read low | activity change, % at 57.5 µM | 360,000 compounds, 4.7% hits; in the data active = activity change below about -50%; inconclusive = mostly about -30% to -49%
#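 THP-1 cells pretreated 1 hr with compounds (up to 57.5 uM final), then stimulated with LPS (250 ng/mL final) plus ATP (1.25 mM final); secreted IL-1B measured by AlphaLISA after 16 hr, decreased signal indicating inhibition.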
# Vif-APOBEC3G blk = blocks the Vif interaction with human APOBEC3G. Q9HC16. HeLa A3G-eYFP + Vif (tagged APOBEC3G with the HIV-1 protein that degrades it), YFP fluorescence, overnight. Potency, µM (titrated, usually from 46.1 µM), hits mostly inhibitors. 410,000 compounds, 0.076% hits. AID 602310; also: nearly all actives have a fitted effect of over 60% in size
# Target sequence (Q9HC16 whole entry, looked up): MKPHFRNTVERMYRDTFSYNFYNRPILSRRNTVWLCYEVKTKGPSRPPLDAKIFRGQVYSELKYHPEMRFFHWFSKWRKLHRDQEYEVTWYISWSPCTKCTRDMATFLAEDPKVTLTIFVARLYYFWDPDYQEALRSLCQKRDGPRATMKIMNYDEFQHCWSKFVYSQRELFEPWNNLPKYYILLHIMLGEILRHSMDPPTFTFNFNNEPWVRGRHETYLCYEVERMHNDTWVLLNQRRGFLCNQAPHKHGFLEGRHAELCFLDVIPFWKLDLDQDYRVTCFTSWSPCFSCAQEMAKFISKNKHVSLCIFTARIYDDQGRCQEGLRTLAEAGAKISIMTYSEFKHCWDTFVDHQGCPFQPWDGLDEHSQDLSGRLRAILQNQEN
#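 HeLa cells stably expressing Vif and C-terminally eYFP-tagged A3G, seeded overnight at 37 deg C, then exposed to compound by pintool overnight at 37 deg C. Rise in yellow fluorescence (Ex 488/Em 500-530, Acumen) marks blocked Vif-driven A3G degradation.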
# Vif-APOBEC3F blk = inhibitors of Vif-A3F interaction; HeLa A3F-eYFP + Vif (tagged APOBEC3F with the HIV-1 protein that degrades it), YFP fluorescence increase; Potency, µM (titrated, usually from 46.1 µM); 390,000 compounds, 0.2% hits; also: nearly all actives have a fitted effect of over 65% in size
#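 HeLa cells stably expressing A3F-eYFP plus Vif, plated and incubated overnight at 37 deg C, then exposed to compounds overnight at 37 deg C. Blocked degradation read as raised yellow fluorescence (Ex 488/Em 500-530).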
# MCF10A rereplic = inducers of DNA re-replication in MCF 10A breast cells. Potency, µM (titrated, usually from 46.1 µM), usual class: activators. 350,000 compounds, 2.9% hits. AID 624296. MCF 10A DNA re-replication, Hoechst nuclear intensity, 48 h; also: nearly all actives have a fitted effect of over 50% in size
# SW480 rereplic = inducers of DNA re-replication in SW480 colon cancer cells | SW480 DNA re-replication, Hoechst DNA content imaging, 48 h | 340,000 compounds, 1.8% hits | Potency, µM (top dose mostly 46.1 µM), hits mostly activators; also: nearly all actives have a fitted effect of over 55% in size
#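 Per well, 250 cells were exposed to pinned compound for 48 hr. Nuclear DNA was visualised with Hoechst (40 min, 37 C) and total object intensity recorded by fluorescence scanning.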
# Numbers stand for hits; i = inactive; ? = inconclusive; nt = no result given; [ ] = dose if it differs, or a comment. Unless noted, calls follow the shape of the dose curve; as a rule, active = well fitted curve in the direction sought with a large enough effect; inconclusive = small, poorly fitted or top-dose-only effect, or another doubt; inactive = no such curve, though single readings can be large; an effect the other way counts as inactive or inconclusive.
SMILES,Giardia killer,IL-1B inflam inh,Vif-APOBEC3G blk,Vif-APOBEC3F blk,MCF10A rereplic,SW480 rereplic
CCn1c2ccccc2c2cc(NC(=O)c3ccc(Br)o3)ccc21,i,?,?,i,?,i
Cc1sc(NC(=O)c2ccco2)c(C(c2cccnc2)N2CCN(CCO)CC2)c1C (centres undefined),i,i,i,i,i,i
COc1ccc(-c2nc(CN3CCC(C(=O)NCCCN4CCN(c5ccccc5F)CC4)CC3)c(C)o2)cc1OC,nt,nt,i,i,nt,nt
O=C(Nc1cc(S(=O)(=O)N2CCOCC2)ccc1Cl)c1cc2ccccc2o1,?,-75,i,i,i,i
CN(Cc1ccccc1)C(=O)c1ccc(Nc2nc(C(N)Cc3ccc(C(F)(F)F)cc3)cs2)nc1 (centres undefined),nt,-105,i,nt,nt,nt
COc1cc(OC)cc(C(=O)NC(C(=O)N2CCc3ccccc3C2)C(C)C)c1 (centres undefined),i,i,i,?,?,18µM
COc1ccc(-n2c(-c3ccc(Cl)cc3)c[n+]3c2CCc2ccccc2-3)cc1,i,-54.9,i,i,i,i
Cc1ccnc2c1ccc1cccnc12,i,-85.6,i,i,?,i
Cc1ccc(C)c(NC(=O)CSc2ncc3c(n2)-c2ccccc2N(Cc2ccccc2C)S3(=O)=O)c1,nt,nt,i,i,nt,nt
CC1=C(C(N)=O)C(c2ccc(C)cc2)n2nc(SCc3ccccc3)nc2N1 (centres undefined),nt,nt,i,i,nt,nt
Cc1ccc(OCC(=O)Nc2ccc3c(c2)nc(CCN2CCCC2)n3C)cc1,nt,i,i,i,nt,nt
CCOC(=O)[C@]12Cc3c(cc(OC)c(OC)c3OC)[C@H]1N(C1CCCCC1)C(=O)c1cc(OC)ccc12,nt,-118.4,nt,nt,nt,nt
CCOC(=O)N1CCN(C(=O)CN(c2ccc(C)cc2C)S(=O)(=O)c2ccccc2)CC1,nt,nt,i,i,nt,nt
COc1ccc(Nc2nc(N3CCCC3)nc3ccccc23)c(OC)c1,i,-99,i,i,18µM,?
N#Cc1c(N)n(-c2ccc(N)cc2)c2nc3ccccc3nc12,i,i,i,i,i,i
CCO[C@H]1OC(C(=O)NC2CC2)=C[C@@H](c2ccccc2)[C@@H]1CCCO,i,i,i,i,23µM,?
Cc1ccc(NC(=O)Cn2c(=O)c(C(F)(F)F)nc3ccccc32)cc1C,nt,nt,i,i,nt,nt
CC1CCCC(C)N1C(=O)CSc1nc2ncnc(N)c2[nH]1 (centres undefined),i,i,i,i,6.5µM,8.2µM
CCn1cnc2cc(NS(=O)(=O)c3ccc(C)cc3)ccc21,i,i,i,i,i,i
O=C(NCc1ccco1)c1scc2c1OCCO2,i,i,i,i,i,i[9.22 µM]
O=C(Nc1cccc(-n2cccn2)c1)C1CCCN(Cc2cc3ccccc3[nH]2)C1 (centres undefined),i,-60,i,i,21µM,?
Cc1nn2c(-c3cccc(NC(=O)CSc4nc5ccccc5o4)c3)nnc2c2ccccc12,i,i,i,i,10µM,i
CCCCOc1ccc(C2CC(=O)NC2=O)cc1 (centres undefined),i,i,i,i,i,i
COc1ccc(C(=O)Nc2cccc(N(C)S(C)(=O)=O)c2)cc1OC,i,i,i,i,i,i
CCN(CC)c1ccc(/C=N/NC(=S)NCc2ccc(OC)cc2)cc1,i,?,i,i,10.3µM,?
SMILES,Giardia killer,IL-1B inflam inh,Vif-APOBEC3G blk,Vif-APOBEC3F blk,MCF10A rereplic,SW480 rereplic
O=C1CCCCCN1C(=O)c1ccccc1,i,i,i,i,i,i
Cc1ccc(NNC(=O)c2cc(C(C)(C)C)nn2Cc2ccccc2)cc1,i,?,i,i,?,i
COc1ccc(-c2nn(-c3ccccc3)cc2/C=C/C(=O)OCC(=O)Nc2ccccc2C#N)cc1,i,i,i,?,15µM,i
O=C(NCC[C@H]1CC[C@H](NS(=O)(=O)c2ccc(F)cc2)[C@@H](CO)O1)c1ccc2c(c1)OCO2,nt,i,nt,nt,nt,nt
COc1ccc(-c2c(C#N)c(N)nc3c2CCc2ccccc2-3)cc1OC,i,i,i,i,1.6µM,?
Cc1noc(C)c1COc1ccccc1C(=O)NCCc1ccc(Cl)cc1,i,-68.9,i,i,i,i
COc1ccc(OC)c2c(C)ccnc12,nt,nt,i,nt,nt,nt
O=C(Nc1ccc2oc(-c3ccccc3Cl)nc2c1)c1cncc(Br)c1,i,i,i,i,16µM,?
O=C(Nc1cc(Cl)ccc1F)c1ccc(-n2cncn2)c([N+](=O)[O-])c1,i,?,i,i,i,i
COCCn1c(C)cc(C(=O)CSc2ccc(NC(C)=O)cc2)c1C,i,i,i,i,i,i
Clc1ccc(/C=C/c2ccc3ccccc3n2)cc1Cl,nt,nt,i,nt,nt,nt
Cc1cccc(C2=NN(c3ccccc3)[C@H](CO)[C@H]2c2ccc(F)cc2)c1,i,i,i,i,?,5.2µM
CC(C)(C)c1ccc(S(=O)(=O)N2CCN(Cc3noc(CCC(=O)N4CCCCC4)n3)CC2)cc1,nt,nt,i,i,nt,nt
CSc1nnc(C)c(/C=C/NOCc2cccc(F)c2)n1,i,i,i,i,i,i
Fc1cccc2sc(Nc3nc4cc5c(cc4s3)OCCO5)nc12,i,i,i,i,5.2µM,i
O=C(O)CC1CCC(=C(Cl)Cl)C1 (centres undefined),i,-74,i,i,i,i
COc1ccc(NC2=NC3(CCCCC3)N=C(N)N2)cc1,i,-85.5,i,i,i,i[9.22 µM]
Cc1cc(C)c2c(NC(=O)CCl)nn(C)c2n1,i,-97.8,i,i,i,?
Cc1cc(C(=O)NCCc2ccc(S(N)(=O)=O)cc2)no1,i,i,i,i,i,i
COc1ccccc1-c1c(C)nn2c(-c3ccccc3)cc(C)nc12,i,-70,i,i,?,?
CC(=O)NC(NC(=S)Nc1ccc(N=Nc2ccccc2)cc1)C(Cl)(Cl)Cl (centres undefined),i,i,i,i,?,i
CCOc1ccc(NC(=O)CSc2nnc(-c3ccncc3)n2-c2ccccc2)cc1,nt,nt,i,i,nt,nt
Cc1cccc(C)c1OCc1cc(C(=O)N2CC3C[C@@H]4CC2C[C@H](C3)C4)no1,i,i,i,i,18µM,i
O=C(NCCCN1CCCC1=O)c1ccc2c(c1)NC(=O)c1ccccc1S2,i,i,i,i,i,i
CCONc1ncnc2nonc12,i,i,i,i,i,i
CCn1c2ccccc2c2cc(/C=N/NC(=O)c3cc(O)cc(O)c3)ccc21,i,-106,i,i,?,i
N#C/C(=C\c1cn(Cc2cccc(F)c2)c2ccccc12)C(=O)NCc1ccco1,i,i,i,i,13µM,nt
CC(C)c1ccccc1NC(=O)Cn1c(-c2ccccc2Cl)nc2ccccc21,i,i,i,i,i,i
O=S(=O)(c1ccc(Br)cc1)c1nnn2c1nc(NCc1ccc3c(c1)OCO3)c1sccc12,nt,nt,i,i,nt,nt
O=C(Cn1ncc(Cl)c(Cl)c1=O)N1CCN(Cc2ccccc2)CC1,i,i,?,i,4.1µM,i
